From PubChem BioAssay
Most compounds without a hit are left out; they make up all but 3% or so of the library.
KLF5 inhibitor: suppresses KLF5 promoter-driven expression. DLD-1 KLF5 promoter-luciferase reporter, luminescence. inhibition, % at 5 µM. 290,000 tested, 0.23% active. AID 1700;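 active = inhibition above a per-plate limit of that plate's mean compound inhibition plus 3 SD, cut at about 60% in these data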;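 note: higher means less KLF5 promoter-driven luciferase light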
IEC-6 cytotox: IEC-6 cytotoxicity, counter-screen for KLF5 inhibitors; luminescence viability; inhibition, % at 5 µM; 290,000 tested, 0.78% active; in the data active = inhibition above about 22%
CSC inhib: blocks cancer stem cells | cancer stem cell-like cells viability, luminescence | inhibition, % at 7.5 µM | 300,000 tested, 1.1% active; in the data active = inhibition above about 75%; tested in HMLE shEcad cells
aSyn UTR inh: MLPCN primary screen, SNCA 5' untranslated region; 300,000 tested, 0.82% active; inhibition, % (tested at 7.5 µM); AID 1813; alpha-synuclein 5'UTR reporter, inhibitor activity; in the data active = inhibition above about 60%;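 note: H4 neuroglioblastoma cells stably carrying SNCA 5'UTR luciferase fusion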
SKKanGAS inh: inhibitors of SKKanGAS S. pyogenes growth in kanamycin (SK-promoter or general growth effect); BacTiter-Glo, 6 h; inhibition, % at 7.5 µM; 300,000 tested, 1.3% active; AID 1662;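 active = mean replicate score, as percent of positive control median, at least 50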;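 note: strain carries kanamycin resistance gene driven by streptokinase promoter and grows in 40 µg/ml kanamycin; loss of luminescence reflects streptokinase promoter inhibition or plain growth inhibition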
Numbers stand for hits; 0 = inactive; ? = inconclusive; - = not tested or not shown.

SMILES	KLF5 inhibitor	IEC-6 cytotox	CSC inhib	aSyn UTR inh	SKKanGAS inh
CC1CCN(c2nc(N3CCCCC3)nc(N3CCCCC3)n2)CC1	0	0	0	0	56
COc1cc(/C=C/C(=O)c2ccc(NS(=O)(=O)c3ccc(C)cc3)cc2)ccc1OC(F)F	0	0	0	0	0
CC1C/C(=N/NC(=O)c2ccc(CSc3nc4ccccc4[nH]3)cc2)CC(C)(C)C1 (stereo not given)	0	0	0	0	0
Cc1cccc(NC(=O)C2SC(=Nc3c(C)cccc3C)C(C(=O)N3CCOCC3)=C2N)c1 (stereo not given)	0	0	0	0	94.3
CN(C)CCCNS(=O)(=O)c1ccc(N2CCC(c3ccc(Cl)cc3)=N2)cc1	0	0	112	?	0
CCN1CCN(c2ccc(NC(=O)c3cccc(F)c3)cc2Cl)CC1	0	0	-	0	0
COc1cccc(/C=N/NC(=O)c2cc(-c3cccn3C)n[nH]2)c1O	0	0	87	95	0
COCc1cc(=O)[nH]c(N2CCN(Cc3ccc4c(c3)OCO4)CC2)n1	0	0	0	0	0
Cc1c(C(=O)N(Cc2ccccc2)Cc2cccs2)cnn1-c1ccc(Cl)cc1	0	0	80	0	0
COCCNC(=S)N/N=C(\C)c1ccccc1OC	0	0	0	0	0
CC(/C=C1\SC(=S)N(NS(=O)(=O)c2ccccc2)C1=O)=C\c1ccccc1	0	0	0	0	57
NNC(=O)/C(=N/Nc1ccccc1)S(=O)(=O)c1ccc(Cl)cc1	0	0	0	0	73.6
CC(C)(C)c1nc(NC(=O)Nc2ccccc2)sc1Br	0	0	0	0	68
COCCCNC(=S)NNC(=O)c1cc(Cl)c(O)c(Cl)c1	0	0	0	0	0
O=[N+]([O-])c1ccc(-c2cnc3ccccc3n2)cc1	0	0	0	0	0
CCc1ccc2nc(N3C(=O)c4oc5ccccc5c(=O)c4C3c3ccc(OC)c(OC)c3)sc2c1 (stereo not given)	0	0	0	0	0
CCOC(=O)c1ccc(NC(=O)c2nc[nH]c2C(=O)NCCCCCNC(=O)OC(C)(C)C)cc1	-	-	0	0	64.2
CCN(c1cccc(C)c1)S(=O)(=O)c1cc2c3c(c1)CCC(=O)N3CCC2	-	-	-	0	0
Nc1c(C(=O)Nc2nc3ccccc3s2)sc2nc(-c3cccs3)ccc12	0	0	0	105.7	50.3
N#Cc1ccc(N2C(=O)[C@@H]3C(C(=O)c4ccc5ccccc5n4)=NN[C@@H]3C2=O)cc1	0	0	0	0	0
Cc1ccnc(NC(=O)CCC(=O)N(CC(=O)NC(C)(C)C)c2ccc3c(c2)OCO3)c1	0	0	0	0	0
Oc1ccc(Cl)cc1-c1cc(-c2cccc(Br)c2)n[nH]1	0	0	90	0	54
CCOc1ccc(-c2nc3n(c(=O)c2C#N)CCCS3)cc1	0	0	0	0	58
CCOC(=O)N1CCN(C(=O)C(=O)Nc2sc3c(c2C(=O)O)CC(C)(C)OC3)CC1	0	0	0	0	0
Nc1cccc2c1C(=O)N(CC(=O)NC13CC4CC(CC(C4)C1)C3)C2=O	0	0	0	0	0
SMILES	KLF5 inhibitor	IEC-6 cytotox	CSC inhib	aSyn UTR inh	SKKanGAS inh
CCOc1ccc(C(=O)NCC2CCCN2S(=O)(=O)c2cccs2)cc1 (stereo not given)	-	-	-	0	53
CCCCc1ccc(/C=C2\C(=O)c3ccccc3C(O)=C2C(=O)OCC)cc1	0	0	0	0	109
OCC[C@@H]1C[C@H](O)[C@@H](O)[C@]2(CCc3ccccc3CO2)O1	0	0	0	0	0
O=C(NNC(=S)NC(=O)c1cccnc1)c1ccc(Cl)cc1	0	0	0	0	52
COc1ccc(CCNc2nc(-c3ccncc3)cs2)cc1OC	0	0	0	0	0
O=C(N/N=C/c1ccc([N+](=O)[O-])o1)c1ccc(NS(=O)(=O)c2cccs2)cc1	0	0	0	0	72
COc1cccc(/C=N/NC(=O)NC23CC4CC(CC(C4)C2)C3)c1O	-	-	0	0	97
Cc1ccc(NC(=O)c2nc[nH]c2C(=O)NCCCNC(=O)c2[nH]cnc2C(=O)Nc2ccc(C)cc2)cc1	-	-	112.9	-	-
C/C(=N\Nc1ccc(F)cc1F)c1ccccc1O	0	0	0	0	0
COc1ccc2c(c1)c(=O)oc1c(C)c(OCc3ccc(C(=O)O)cc3)ccc12	0	0	0	0	52
Cc1ccc(Oc2ccc3c(c2)C(=O)N(c2ccc(S(=O)(=O)Nc4nccs4)cc2)C3=O)cc1	0	0	0	0	93
